# From PubChem BioAssay AID1963315 (National Center for Advancing Translational Sciences (NCATS), 2024)
# Records with an inconclusive call do not appear. Activity calls are given as the source filed them. The call rests on the fitted dose curve.
# Target: Tyrosine-protein kinase ABL1 (Homo sapiens) (UniProt P00519)
# Experiment: ABL1 kinase (ABL1-N-HiBiT) SDR gain of signal screen
# Conditions: Purified ABL1-N-HiBiT enzyme, Nano-Glo HiBiT luminescence, 30 min compound incubation; series mostly up to 32.9 µM; activity change, gain of signal: at the top concentration
# Procedure, shortened: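 ABL1-N-HiBiT at 10 nM final in ATP-free buffer, preincubated with compounds 30 min at room temperature in the dark; Nano-Glo HiBiT reagent added, 10 min further incubation, luminescence read for gain of signal versus DMSO.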
# Sequence of Tyrosine-protein kinase ABL1 (Homo sapiens) (P00519 whole entry, looked up): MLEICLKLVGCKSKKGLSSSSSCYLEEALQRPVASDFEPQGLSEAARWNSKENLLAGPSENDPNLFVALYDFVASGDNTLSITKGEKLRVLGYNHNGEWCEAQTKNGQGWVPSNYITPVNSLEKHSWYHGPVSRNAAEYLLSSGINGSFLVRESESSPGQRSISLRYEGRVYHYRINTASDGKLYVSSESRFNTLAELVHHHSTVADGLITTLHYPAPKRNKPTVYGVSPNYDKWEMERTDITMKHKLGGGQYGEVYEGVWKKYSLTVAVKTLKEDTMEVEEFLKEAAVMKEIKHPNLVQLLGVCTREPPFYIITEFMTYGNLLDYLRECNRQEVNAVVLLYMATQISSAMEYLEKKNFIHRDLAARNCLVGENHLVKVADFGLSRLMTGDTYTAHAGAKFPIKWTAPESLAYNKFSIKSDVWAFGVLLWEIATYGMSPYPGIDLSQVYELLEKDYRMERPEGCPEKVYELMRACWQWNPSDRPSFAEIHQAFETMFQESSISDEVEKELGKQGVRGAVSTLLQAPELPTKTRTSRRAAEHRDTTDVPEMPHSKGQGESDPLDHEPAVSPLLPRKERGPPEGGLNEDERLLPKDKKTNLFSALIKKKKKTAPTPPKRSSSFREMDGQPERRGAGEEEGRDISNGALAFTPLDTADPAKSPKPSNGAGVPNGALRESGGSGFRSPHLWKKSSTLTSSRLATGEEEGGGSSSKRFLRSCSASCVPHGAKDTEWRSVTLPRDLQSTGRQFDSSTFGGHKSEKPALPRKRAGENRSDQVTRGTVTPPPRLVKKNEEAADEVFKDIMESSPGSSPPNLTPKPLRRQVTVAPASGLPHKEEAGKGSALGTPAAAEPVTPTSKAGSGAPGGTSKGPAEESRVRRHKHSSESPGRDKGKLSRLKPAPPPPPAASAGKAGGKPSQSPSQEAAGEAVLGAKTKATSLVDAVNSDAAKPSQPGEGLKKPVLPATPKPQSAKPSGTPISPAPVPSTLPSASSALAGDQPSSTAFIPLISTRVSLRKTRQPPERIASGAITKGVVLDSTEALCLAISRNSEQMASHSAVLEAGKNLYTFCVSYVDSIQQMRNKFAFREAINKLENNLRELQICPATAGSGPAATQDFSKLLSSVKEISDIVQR
Structure (SMILES),Potency,"activity change, gain of signal"
NC1CCC(Nc2nc(Nc3ccc(C(=O)N4CCCCC4)cc3)c3ncn(-c4cccc(F)c4)c3n2)CC1 (stereo not drawn),0.255 µM (active),–
CO[C@H]1/C=C/O[C@@]2(C)Oc3c(C)c(O)c4c(O)c(c(/C=N\N5CCN(C6CCCC6)CC5)c(O)c4c3C2=O)NC(=O)/C(C)=C\C=C\[C@H](C)[C@H](O)[C@@H](C)[C@@H](O)[C@@H](C)[C@H](OC(C)=O)[C@@H]1C,–,-35.9% (inactive)
Cn1sc(=O)n(Cc2ccccc2)c1=O,–,-4.94% (inactive)
